Laboratory results from PubChem BioAssay AID1159580 (chemical genetic matrix, 2015).
In all, about 5,500 compounds went through this assay and about 2,000 (36%) were called active. About 18% were inconclusive and are not listed. Cut-off read from the data, not from the text of the source: active = normalized growth mostly below about 0.91 (no sharp cut-off); inconclusive = no clear call, values can overlap the other calls; inactive = mostly above about 0.92. Some of the results follow.

Assay: chemical genetic growth profiling, strain panel (AID 1159580);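 note: tested at 20 µM; growth read once vehicle control cultures reached saturation at 30 °C; 1 = growth at the plate median or of vehicle wells; lower values mean less growth of the strain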
Settings: growth OD

Measured: normalized growth

COc1ccc2c(c1)CCC(c1ccccc1)=C2c1ccc(OCCN2CCCC2)cc1
active: S. cerevisiae deletion strains, locus YBR021W, strain FUR4, stronger effect = lower value 0.239 | S. cerevisiae deletion strains, locus YCL029C, strain bik1, stronger effect = lower value 0.549 | S. cerevisiae deletion strains, locus YDL035C, strain GPR1, stronger effect = lower value 0.638 | S. cerevisiae deletion strains, locus YDL074C, strain BRE1, stronger effect = lower value 0.511 | S. cerevisiae deletion strains, locus YDL101C, strain DUN1, stronger effect = lower value 0.329 | S. cerevisiae deletion strains, locus YDL134C, strain PPH21, stronger effect = lower value 0.407 | S. cerevisiae deletion strains, locus YDL192W, strain arf1, stronger effect = lower value 0.095 | S. cerevisiae deletion strains, locus YDR101C, strain arx1, stronger effect = lower value 0.675 | S. cerevisiae deletion strains, locus YDR162C, strain NBP2, stronger effect = lower value 0.174 | S. cerevisiae deletion strains, locus YDR318W, strain mcm21, stronger effect = lower value 0.382 | S. cerevisiae deletion strains, locus YDR388W, stronger effect = lower value 0.181 | S. cerevisiae deletion strains, locus YDR502C, strain sam2, stronger effect = lower value 0.405 | S. cerevisiae deletion strains, locus YER110C, stronger effect = lower value 0.863 | S. cerevisiae deletion strains, locus YER167W, strain BCK2, stronger effect = lower value 0.85 | S. cerevisiae deletion strains, locus YGL086W, strain mad1, stronger effect = lower value 0.28 | S. cerevisiae deletion strains, locus YGL248W, strain PDE1, stronger effect = lower value 0.465 | S. cerevisiae deletion strains, locus YGR135W, strain pre9, stronger effect = lower value 0.408 | S. cerevisiae deletion strains, locus YGR252W, strain gcn5, stronger effect = lower value 0.251 | S. cerevisiae deletion strains, locus YHR079C, strain IRE1 (second series), stronger effect = lower value 0.617 | S. cerevisiae deletion strains, locus YHR094C, strain hxt1, stronger effect = lower value 0.714 | S. cerevisiae deletion strains, locus YHR129C, strain ARP1, stronger effect = lower value 0.674 | S. cerevisiae deletion strains, locus YHR200W, strain rpn10, stronger effect = lower value 0.706 | S. cerevisiae deletion strains, locus YIL066C, strain RNR3, stronger effect = lower value 0.553 | S. cerevisiae deletion strains, locus YIL073C, strain SPO22, stronger effect = lower value 0.3 | S. cerevisiae deletion strains, locus YIR030C, strain dcg1, stronger effect = lower value 0.513 | S. cerevisiae deletion strains, locus YJL095W, strain BCK1, stronger effect = lower value 0.138 | S. cerevisiae deletion strains, locus YJL168C, strain set2, stronger effect = lower value 0.409 | S. cerevisiae deletion strains, locus YJL187C, strain SWE1 (second series), stronger effect = lower value 0.367 | S. cerevisiae deletion strains, locus YJR075W, strain HOC1, stronger effect = lower value 0.593 | S. cerevisiae deletion strains, locus YKL190W, strain CNB1, stronger effect = lower value 0.524 | S. cerevisiae deletion strains, locus YKR001C, strain vps1, stronger effect = lower value 0.0705 | S. cerevisiae deletion strains, locus YLR039C, strain RIC1, stronger effect = lower value 1.37 [resistant] | S. cerevisiae deletion strains, locus YLR058C, strain SHM2, stronger effect = lower value 0.446 | S. cerevisiae deletion strains, locus YLR102C, strain apc9, stronger effect = lower value 0.683 | S. cerevisiae deletion strains, locus YLR268W, strain sec22, stronger effect = lower value 0.415 | S. cerevisiae deletion strains, locus YLR342W, strain FKS1 (second series), stronger effect = lower value 0.348 | S. cerevisiae deletion strains, locus YLR371W, strain rom2, stronger effect = lower value 0.355 | S. cerevisiae deletion strains, locus YLR418C, strain cdc73, stronger effect = lower value 0.295 | S. cerevisiae deletion strains, locus YML016C, strain PPZ1, stronger effect = lower value 0.491 | S. cerevisiae deletion strains, locus YML032C, strain rad52, stronger effect = lower value 0.492 | S. cerevisiae deletion strains, locus YML124C, strain tub3, stronger effect = lower value 0.672 | S. cerevisiae deletion strains, locus YMR223W, strain ubp8, stronger effect = lower value 0.478 | S. cerevisiae deletion strains, locus YNL067W, strain RPL9B, stronger effect = lower value 0.825 | S. cerevisiae deletion strains, locus YNL233W, strain BNI4, stronger effect = lower value 0.423 | S. cerevisiae deletion strains, locus YNL307C, strain MCK1, stronger effect = lower value 0.258 | S. cerevisiae deletion strains, locus YNL322C, strain KRE1, stronger effect = lower value 0.796 | S. cerevisiae deletion strains, locus YNR052C, strain pop2, stronger effect = lower value 0.136 | S. cerevisiae deletion strains, locus YOL006C, strain TOP1, stronger effect = lower value 0.323 | S. cerevisiae deletion strains, locus YOL012C, strain htz1 0.17 | S. cerevisiae deletion strains, locus YOL147C, strain pex11, stronger effect = lower value 0.445 | S. cerevisiae deletion strains, locus YOR061W, strain CKA2, stronger effect = lower value 0.206 | S. cerevisiae deletion strains, locus YOR069W, strain VPS5, stronger effect = lower value 0.859 | S. cerevisiae deletion strains, locus YOR136W, strain idh2, stronger effect = lower value 0.734 | S. cerevisiae deletion strains, locus YOR144C, strain elg1, stronger effect = lower value 0.813 | S. cerevisiae deletion strains, locus YOR184W, strain ser1, stronger effect = lower value 0.522 | S. cerevisiae deletion strains, locus YOR316C, strain cot1, stronger effect = lower value 0.794 | S. cerevisiae deletion strains, locus YPR119W, strain clb2, stronger effect = lower value 0.774 | S. cerevisiae deletion strains, locus YPR163C, strain tif3, stronger effect = lower value 0.0746 | S. cerevisiae deletion strains, locus YPR167C, strain met16, stronger effect = lower value 0.633 | S. cerevisiae deletion strains, strain wtn01, stronger effect = lower value 0.274 | S. cerevisiae strains, strain wild type, stronger effect = lower value 0.358
inactive: S. cerevisiae deletion strains, locus YBR229C, strain ROT2, stronger effect = lower value 0.946 | S. cerevisiae deletion strains, locus YDL185W, strain tfp1, stronger effect = lower value 0.972 | S. cerevisiae deletion strains, locus YER155C, strain BEM2, stronger effect = lower value 0.961 | S. cerevisiae deletion strains, locus YGL078C, strain dbp3, stronger effect = lower value 0.973 | S. cerevisiae deletion strains, locus YGR078C, strain PAC10, stronger effect = lower value 0.852 | S. cerevisiae deletion strains, locus YIL125W, strain kgd1, stronger effect = lower value 0.987 | S. cerevisiae deletion strains, locus YJL134W, strain LCB3, stronger effect = lower value 1.01 | S. cerevisiae deletion strains, locus YKL009W, strain mrt4, stronger effect = lower value 0.925 | S. cerevisiae deletion strains, locus YKL068W, stronger effect = lower value 0.994 | S. cerevisiae deletion strains, locus YKL085W, strain MDH1 (second series), stronger effect = lower value 0.976 | S. cerevisiae deletion strains, locus YKL085W, strain MDH1, stronger effect = lower value 0.976 | S. cerevisiae deletion strains, locus YLR262C, strain YPT6, stronger effect = lower value 1.16 | S. cerevisiae deletion strains, locus YMR078C, strain ctf18, stronger effect = lower value 0.979 | S. cerevisiae deletion strains, locus YMR307W, strain GAS1, stronger effect = lower value 0.764 | S. cerevisiae deletion strains, locus YNL250W, strain rad50, stronger effect = lower value 0.953 | S. cerevisiae deletion strains, locus YNL271C, strain bni1, stronger effect = lower value 0.992 | S. cerevisiae deletion strains, locus YNL298W, strain CLA4, stronger effect = lower value 0.957 | S. cerevisiae deletion strains, locus YPR141C, strain kar3, stronger effect = lower value 0.977
